# The list is not random: actives were taken first. Their share in the collection is about 18%.
# KAT2A inh – GCN5L2 (KAT2A) acetyltransferase inhibition; GCN5L2 HAT assay, ThioGlo1 CoA-SH fluorescence; Potency, µM (series often up to 58.9 µM), for inactives: at the highest dose activity change, negative = inhibition, usual class: inhibitors; 390,000 tested, 0.21% active; AID 504327
# Target sequence (Q92830 whole entry, looked up): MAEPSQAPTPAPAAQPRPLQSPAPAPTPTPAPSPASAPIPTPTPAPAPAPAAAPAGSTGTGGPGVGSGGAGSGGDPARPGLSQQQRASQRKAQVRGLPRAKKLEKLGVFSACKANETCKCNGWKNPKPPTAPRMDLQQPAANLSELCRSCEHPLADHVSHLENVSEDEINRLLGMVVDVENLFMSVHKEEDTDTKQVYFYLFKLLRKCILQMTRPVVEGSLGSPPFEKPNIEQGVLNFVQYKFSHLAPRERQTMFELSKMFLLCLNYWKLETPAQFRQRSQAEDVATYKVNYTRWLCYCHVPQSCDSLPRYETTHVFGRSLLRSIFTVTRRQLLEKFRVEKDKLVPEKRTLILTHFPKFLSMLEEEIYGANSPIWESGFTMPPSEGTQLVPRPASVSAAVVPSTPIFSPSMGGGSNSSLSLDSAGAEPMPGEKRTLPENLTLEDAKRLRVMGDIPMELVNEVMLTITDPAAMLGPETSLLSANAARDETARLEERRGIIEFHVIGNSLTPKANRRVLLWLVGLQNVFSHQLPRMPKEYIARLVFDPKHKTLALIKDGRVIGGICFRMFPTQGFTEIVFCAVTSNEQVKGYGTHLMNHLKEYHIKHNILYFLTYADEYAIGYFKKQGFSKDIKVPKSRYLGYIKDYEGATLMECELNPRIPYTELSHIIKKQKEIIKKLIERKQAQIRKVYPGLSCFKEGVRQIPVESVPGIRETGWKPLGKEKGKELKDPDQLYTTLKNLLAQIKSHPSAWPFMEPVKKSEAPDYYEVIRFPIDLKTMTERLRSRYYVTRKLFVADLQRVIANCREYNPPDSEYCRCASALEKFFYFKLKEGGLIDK
#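 ThioGlo1-coupled HAT assay: 20nM GCN5L2, 70uM acetyl-CoA, 75uM H3(1-25) peptide, pH 7.5. Fluorescence read at 340/540nm at start and after 20 min at room temperature.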
# VDR inhibitor – inhibitors of human vitamin D receptor. AID 504847. VDR-SRC2-3 peptide fluorescence polarization, 2 h. 400,000 tested, 0.93% active. Potency, µM, for inactives: max response, negative = inhibition, usual class: inhibitors
#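 Inhibition of the VDR/SRC2-3 peptide interaction is quantified by fluorescence polarization. Compounds (23 nl, pintool) incubate with the reagents for 2 hours at ambient room temperature.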
# TDP1 inh – blocks human tyrosyl-DNA phosphodiesterase 1 | AID 485290 | 350,000 tested, 0.28% active | Q9NUW8 | recombinant TDP1, AlphaScreen DNA substrate cleavage | Potency, µM (titrated, usually from 130 µM), inactives show at the highest dose activity change, negative = inhibition, most hits filed as inhibitors; further: nearly all actives have a fitted effect of over 40% in size
#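 Enzyme-compound mixtures sat 15 min at room temperature, followed by a 5 min reaction with 15 nM final substrate and 10 min with AlphaScreen beads. Recombinant human Tdp1 was used at 1 nM final.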
# PLK1 PBD block – blocks phosphopeptide binding to human PLK1 polo-box domain | P53350 | Plk1 PBD binding of FITC phosphopeptide, fluorescence polarization | Potency, µM, for inactives: max response, negative = inhibition, usual class: inhibitors | 360,000 tested, 2.8% active; further: series mostly up to about 57 µM; nearly all actives have a fitted effect of over 65% in size
# DT40 TDP1 CPT – growth inhibition of DT40 Tdp1-/-;hTDP1 cells with camptothecin (screen for TDP1 inhibitors) | 420,000 tested, 12% active | Potency, µM (top dose mostly 46.2 µM), inactives show top-dose activity change, negative = growth inhibition, actives largely listed as inhibitors | chicken DT40 Tdp1-/-;hTDP1 cells + 20 nM CPT, ATP luminescence, 48 h; further: nearly all actives have a fitted effect of over 55% in size
#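 Chicken DT40 Tdp1-/- cells stably complemented with human TDP1 were seeded at 400 cells/well in medium containing 20 nM camptothecin, exposed to pin-transferred compounds, and grown at 37 °C for at least 48 hr. Viability was read as ATP luminescence.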
# TDP1 cell noCPT – qHTS for Inhibitors of human tyrosyl-DNA phosphodiesterase 1 (TDP1): qHTS in cells in absence of CPT | DT40 Tdp1-/- hTDP1 cells, no CPT, ATP luminescence, 48 h | Potency, µM (top dose mostly 46.2 µM), without a hit: at the top dose activity change, negative = growth inhibition, most hits filed as inhibitors | 420,000 tested, 15% active | AID 686978, 2013; further: nearly all actives have a fitted effect of over 55% in size
#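 No-CPT arm: Tdp1-/-;hTDP1 DT40 cells (400/well) plus compounds, incubated ≥48 hr at 37 °C. Readout CellTiter-Glo luminescence.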
# * = called active by the depositor; ? = inconclusive; . = no result shown; [ ] = another dose, or the depositor's remark. The call rests on the fitted dose curve; in most records, active means well fitted curve in the direction sought with a large enough effect; inconclusive means small, poorly fitted or top-dose-only effect, or another doubt; inactive means no such curve, though single readings can be large; an effect the other way counts as inactive or inconclusive. On the % scale 0 is the no-effect control and ±100 the full control effect; potency means the concentration at half of the fitted maximal effect.
SMILES,KAT2A inh,VDR inhibitor,TDP1 inh,PLK1 PBD block,DT40 TDP1 CPT,TDP1 cell noCPT
COc1ccc(-c2nc3cccc(C)n3c2Nc2ccc(C)cc2)cc1,.,-9%,7%,.,20µM*,13µM*
Cc1cc2ncn(S(=O)(=O)c3ccc(S(=O)(=O)N4CCCCCC4)cc3)c2cc1C,.,-5%,.,-9%,16µM*,21µM*
O=C(COc1ccc([N+](=O)[O-])cc1)Nc1ccc2c(c1)nc1n2CCOC1,-10%,?,-1%,3µM*,?,?
CCC1(c2ccc(OC)cc2)NC(=O)N(CC(=O)c2ccc3c(c2)OCCO3)C1=O (stereo not drawn),-3%,5%,2%,-5%,-23%,?
CCOc1ccccc1N(C)C(=O)Cn1cnc2onc(-c3ccc(F)cc3)c2c1=O,21%,15%,3%,.,?,21µM*
COc1cc(/C=N/NC(=O)c2cccc3ccccc23)cc(OC)c1O,-16%,-12%,3%[56.1 µM],-8%,4.6µM*,?
COc1ccc(-c2noc(CCC(=O)NCc3ccc(OC)cc3OC)n2)cc1,-3%,1%,-2%,.,?,16µM*
COC(=O)[C@@]1(Sc2ccc(C)cc2)CC(=O)N[C@@H]1c1ccco1,.,.,.,-9%,-1%,-7%
CCCCOc1ccc(-c2nnc(-c3cc[n+](C)cc3)o2)cc1,12%,-17%,-1%,-7%,-17%,?
O=C(O)/C=C/c1ccc(S(=O)(=O)NCc2cccnc2)cc1,-16%,?,.,24µM*,?,-5%
CCCCCC(=O)N1CC2(CC)CN(C(=O)CCCCC)CC(CC)(C1)C2=O,-1%,7%,1%,3%,16µM*,?
CC(C)(C)c1ccc(OCC(=O)N(c2ccccn2)C2CCCCC2)cc1,5%,-1%,3%,-6%,?,15µM*
COc1cccc(CCN2CCC(CNS(=O)(=O)c3cc(-c4cc(C)no4)ccc3C)CC2)c1,-18%,-7%,4%,2%,?,?
Cc1c(CCOC(=O)c2cc([N+](=O)[O-])cc([N+](=O)[O-])c2)sc[n+]1CC(=O)c1ccc(Br)cc1,-14%,-5%,9%,-17%,?,?
COc1ccc(-c2nc3n(n2)C(c2ccccc2)C(C(=O)Nc2cccnc2)=C(C)N3)cc1 (stereo not drawn),-1%,10%,2%,.,-27%,-23%
Cc1ccc(/C=N/NC(=O)c2cccc3ccccc23)o1,-6%,4%,0%,4%,13µM*,8.2µM*
COC(=O)c1ccc(C(NC(=O)OCc2ccccc2)/C(C)=C/[C@@H](C)C(=O)NCCO)cc1 (stereo partly drawn),.,.,6%,.,.,.
COc1ccccc1CCC(=O)Nc1cc(S(=O)(=O)N2CCCCC2)ccc1N1CCN(C)CC1,-24%,-4%,.,0%,?,21µM*
Cc1nc(SCC(=O)N(CC(C)C)C2CCS(=O)(=O)C2)c(C#N)c(C)c1C (stereo not drawn),3%,-9%,1%,-3%,-25%,-7%
CCCS(=O)(=O)NCCc1csc2nc(-c3ccc(OC)cc3)nn12,-4%,9%,8%,.,?,?
COc1cccc(C2c3c(ncn(-c4ccncc4)c3=N)Oc3ccc4ccccc4c32)c1 (stereo not drawn),.,.,3%,.,.,.
Cn1ccc(=S)c2ccccc21,-16%,-15%,0%,12µM*,?,?
CCN(CC)c1ccc(NC(=O)C(NS(=O)(=O)c2cccs2)C(C)C)c(C)c1 (stereo not drawn),-17%,-11%,1%,.,21µM*,21µM*
O=C(Cc1ccccc1)Nc1cccc([N+](=O)[O-])c1,-7%,-11%,3%,-10%,5%,14%
Cc1cccc(N=C2Sc3nc4c(C)c(C)ccc4cc3CN2CCN2CCOCC2)c1,-9%,-5%,5%,-4%,18µM*,23µM*
SMILES,KAT2A inh,VDR inhibitor,TDP1 inh,PLK1 PBD block,DT40 TDP1 CPT,TDP1 cell noCPT
Cc1ccc2c(CC(=O)Nc3c(C(=O)c4ccc(C)c(F)c4)oc4ccccc34)coc2c1,-5%,15%,1%,.,-9%,?
c1ccc(-c2c[n+]3c(n2-c2ccccc2)SCC3)cc1,-2%,30%,3%,-15%,?,21µM*
CCC(C)Sc1ccc([C@H]2N[C@@](C)(C(=O)OC)[C@H]3C(=O)N(C)C(=O)[C@@H]23)cc1 (stereo partly drawn),1%,-11%,2%,-2%,-29%,?
CC(=O)[C@@H]1[C@@H]2C(=O)N(c3ccccc3F)C(=O)[C@@H]2[C@H]2c3ccccc3C=NN12,0%,-14%,5%,-9%,0%,1%
Cc1cccc2sc(NC(=O)Cn3c(C)csc3=O)nc12,0%,4%,-10%,-16%,?,-21%
O=C1CCC/C=C/C[C@H](CC(=O)N(CCO)Cc2ccccc2)C(=O)N[C@@H](Cc2ccccc2)CO1,-2%,-1%,1%,-9%,?,21µM*
CC(C)CCSc1nc2[nH]ncc2c(=O)[nH]1,1%,0%,2%,1%,-19%,22%
CCN(CC)S(=O)(=O)c1ccc(N2CCOCC2)c(NC(=O)c2sccc2C)c1,-4%,-15%,2%,?,?,18µM*
COc1ccc(NS(=O)(=O)c2ccc3oc(SC)nc3c2)cc1,-7%,0%,.,21µM*,12µM*,9.2µM*
CSc1ccc(C(O)c2ncc(-c3ccccc3F)[nH]2)cc1 (stereo not drawn),.,.,.,0%,29µM*,?
C#CCN1C(=O)C(O)(CC(=O)/C=C/C=C/c2ccccc2)c2ccccc21 (stereo not drawn),0%,-3%,0%,-18%,?,23µM*
NC1=NC[C@@H](Cc2ccc(O)cc2)N1CCc1cccc2ccccc12,23%,3%,5%,4%,18µM*,?
CCC(=O)C1=C(c2ccccc2)N(C(=O)CC)n2c(nnc2C2CCCCC2)S1,-7%,-4%,0%,.,9%,-2%
O=C(NCc1cccc2[nH]ccc12)C1CCC(=O)N(CCc2ccccc2)C1 (stereo not drawn),-7%,-10%,2%,-9%,9%,5%
C/C=C/C(=O)N1c2ccccc2C(C)=CC1(C)C,-14%,-6%,4%,-4%,-9%,-15%
O=C1CCCC2=C1C(c1ccco1)Nc1ccc(C(=O)c3ccccc3)cc1N2 (stereo not drawn),-6%,-1%,3%,-8%,15µM*,12µM*

# Screening data as filed in PubChem BioAssay.
